Measurements reported in PubChem BioAssay (EPA / NIEHS).
Inconclusive results are not listed. Activity calls are given as the source filed them. Rule for the calls, unless noted: active = hit-call score of the fitted dose curve at least 0.9, where 1 is the maximum; inactive = score below 0.9.

Legend:
[1] = target: Paired box protein Pax-6 (Homo sapiens) (UniProt P26367); assay: ATG_Pax6_CIS: Attagene CIS-FACTORIAL HepG2 Assay for human Paired Box 6 (PAX6) (AID 2282956); settings: HepG2 CIS-FACTORIAL PAX6 reporter transcription, RNA readout; actives raise or lower the signal
Summary of the method: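 Multiplexed cis-reporter HepG2 system; 24 h treatment; reporter mRNA read by RT-PCR/CE fluorescence; bidirectional fit vs DMSO.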

[2] = ATG_PXRE_CIS: Attagene CIS-FACTORIAL HepG2 Assay for human Pregnane X Receptor Element (PXRE) (AID 2282957); settings: HepG2 Attagene CIS-FACTORIAL PXRE reporter, mRNA; actives raise or lower the signal
Summary of the method: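 HepG2 cells transiently transfected with cis-element-driven multiplexed reporter units; after 24 h chemical exposure, reporter mRNA measured by RT-PCR, 6-FAM labelling, HpaI digestion and capillary electrophoresis. Bidirectional fitting relative to DMSO.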

[3] = ATG_RORE_CIS: Attagene CIS-FACTORIAL HepG2 Assay for human RAR-related Orphan Receptor Element (RORE) (AID 2282959); settings: HepG2 Attagene cis-factorial RORE reporter, mRNA; actives raise or lower the signal
Summary of the method: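 Measured here: transcript induction of a cis-regulated reporter in HepG2 cells transiently transfected via FuGene 6. After 24 h, RNA was processed by RT-PCR and fluorescent capillary electrophoresis; DMSO defined baseline activity.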

[4] = ATG_Sox_CIS: Attagene CIS-FACTORIAL HepG2 Assay for human SRY-box transcription factor (SOX) (AID 2282960); settings: HepG2 Attagene cis-factorial SOX reporter, mRNA; actives raise or lower the signal
Summary of the method: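 Using transiently transfected HepG2 cells, reporter transcription driven by cis elements was assessed 24 h after dosing. Signal was fluorescence of capillary-separated RT-PCR products, with DMSO defining baseline activity.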

[5] = target: Transcription factor Sp1 (Homo sapiens) (UniProt P08047); assay: ATG_Sp1_CIS: Attagene CIS-FACTORIAL HepG2 Assay for human Specificity Protein 1 (Sp1) (AID 2282961); settings: HepG2 Sp1 cis-reporter transcription, actives raise or lower the signal
Summary of the method: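 After transient transfection of HepG2 cells with cis-promoter reporter units and 24 h chemical treatment, reporter transcripts were quantified by RT-PCR and capillary electrophoresis fluorescence. Gain- and loss-of-signal fitted against DMSO.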

[6] = target: Signal transducer and activator of transcription 3 (Homo sapiens) (UniProt P40763); assay: ATG_STAT3_CIS: Attagene CIS-FACTORIAL HepG2 Assay for human Signal Transducer and Activator of Transcription 3 (STAT3) (AID 2282963); settings: HepG2, Attagene cis-factorial STAT3 reporter transcription; actives raise or lower the signal
Summary of the method: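 After a 24 h compound incubation, total RNA from MRTU-transfected HepG2 cells was converted to cDNA and reporter sequences PCR-amplified, labelled and profiled by capillary electrophoresis. Gain and loss of signal were referenced to DMSO.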

[7] = ATG_TA_CIS: Attagene CIS-FACTORIAL HepG2 Assay for human TA Basal Promoter (AID 2282964); settings: HepG2 Attagene CIS-factorial TA basal promoter reporter; actives raise or lower the signal
Summary of the method: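 Background-control readout: TA basal promoter reporter mRNA, fitted in both directions relative to DMSO. Measured by RT-PCR and capillary electrophoresis 24 hours after treating HepG2 human liver cells transiently carrying multiplexed cis-regulated reporter constructs.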

[8] = ATG_TCF_b_cat_CIS: Attagene CIS-FACTORIAL HepG2 Assay for human T-Cell-Factor with beta-catenin (TCF/b-cat) (AID 2282965); settings: HepG2 TCF/beta-catenin cis-reporter transcription, actives raise or lower the signal
Summary of the method: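 Endogenous transcription factor activity is captured through cis-promoter reporter constructs transiently introduced into human HepG2 liver cells. Induced reporter mRNA is measured after 24 h and fitted bidirectionally relative to DMSO.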

[9] = ATG_TAL_CIS: Attagene CIS-FACTORIAL HepG2 Assay for human TAL Basal Promoter (AID 2282966); settings: HepG2 Attagene cis-factorial TAL promoter reporter; actives raise or lower the signal;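 note: background control endpoint measuring basal TAL promoter reporter mRNA not a specific factor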
Summary of the method: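 HepG2 cells transiently transfected with multiplexed cis-promoter reporter units, dosed 24 h. Reporter mRNA quantified by RT-PCR, 6-FAM labelling, HpaI digestion and capillary electrophoresis; TAL basal promoter serves as background control, fitted bidirectionally versus DMSO.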

[10] = ATG_VDRE_CIS: Attagene CIS-FACTORIAL HepG2 Assay for human Vitamin D Receptor Element (VDRE) (AID 2282968); settings: HepG2 VDRE cis-reporter transcription, actives raise or lower the signal
Summary of the method: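 In transiently transfected HepG2 liver cells, gain or loss of reporter mRNA after 24 h exposure is scored relative to DMSO, using fluorescence detection by capillary electrophoresis of RT-PCR products.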

[11] = target: X-box-binding protein 1 (Homo sapiens) (UniProt P17861); assay: ATG_Xbp1_CIS: Attagene CIS-FACTORIAL HepG2 Assay for human X-box Binding Protein 1 (XBP1) (AID 2282972); settings: HepG2 XBP1 cis-element reporter, Attagene multiplex; actives raise or lower the signal
Summary of the method: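 Fluorescence-labelled cDNA fragments from reporter transcripts, separated by capillary electrophoresis, give the signal. Source: HepG2 cells transfected with promoter-driven reporter units, harvested 24 h post-dose. DMSO served as reference for bidirectional curve fitting.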

[12] = ATG_GAL4_TRANS: Attagene TRANS-FACTORIAL HepG2 Assay for GAL4 (Internal Marker) (AID 2282976; active = hit-call score of the fitted dose curve at least 0.9, where 1 is the maximum); settings: HepG2 Attagene TRANS GAL4 internal marker reporter
Summary of the method: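 Background-control readout: GAL4-UAS reporter transcript in transiently transfected HepG2 cells after 24 h compound exposure. Measured by RT-PCR, 6-FAM primer extension, HpaI digest and capillary electrophoresis; gain-of-signal fit versus DMSO.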

[13] = ATG_SREBP_CIS: Attagene CIS-FACTORIAL HepG2 Assay for human Sterol Regulatory Element Binding (SREBP) (AID 2282962); settings: HepG2 Attagene cis-factorial SREBP reporter, mRNA; actives raise or lower the signal
Summary of the method: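 mRNA induction of transfected cis-promoter reporters in HepG2 cells, 24 h post-dose. Detection: RT-PCR with 6-FAM-labelled products, HpaI digest, capillary electrophoresis. DMSO served as negative control and baseline.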

[14] = ATG_TGFb_CIS: Attagene CIS-FACTORIAL HepG2 Assay for human Transforming Growth Factor (TGF) (AID 2282967); settings: HepG2 Attagene CIS TGFb reporter, mRNA transcription; actives raise or lower the signal
Summary of the method: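 Endogenous TGFB1-linked transcription factor activity read as reporter mRNA via RT-PCR and capillary electrophoresis, 24 h after dosing transiently transfected HepG2 cells. Gain or loss of signal fitted relative to DMSO.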

[15] = target: Nuclear receptor subfamily 1 group I member 3 (Homo sapiens) (UniProt Q14994); assay: ATG_CAR_TRANS: Attagene TRANS-FACTORIAL HepG2 Assay for human Constitutive Androstane Receptor (CAR) (AID 2282969; active = hit-call score of the fitted dose curve at least 0.9, where 1 is the maximum;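 note: activators raise reporter mRNA above DMSO so AC50 marks induction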); settings: HepG2 Attagene TRANS-FACTORIAL CAR reporter
Summary of the method: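 Readout is reporter mRNA induction, quantified by fluorescent primer extension and capillary electrophoresis after RT-PCR. Cells were HepG2 transiently carrying chimeric NR-Gal4 constructs with GAL4-UAS reporters, treated for 24 h; activity scored upward from DMSO.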

[16] = target: Estrogen receptor (Homo sapiens) (UniProt P03372); assay: ATG_ERa_TRANS: Attagene TRANS-FACTORIAL HepG2 Assay for human Estrogen Receptor alpha (ERa) (AID 2282970; active = hit-call score of the fitted dose curve at least 0.9, where 1 is the maximum); settings: HepG2 Attagene TRANS ERa GAL4 reporter, mRNA
Summary of the method: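 HepG2 cells transiently transfected with multiplexed GAL4-UAS reporter units read out chimeric NR-Gal4 activity. After 24 h compound exposure, reporter mRNA was quantified by RT-PCR, 6-FAM labeling, HpaI digestion and capillary electrophoresis, relative to DMSO.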

[17] = ATG_M_19_TRANS: Attagene TRANS-FACTORIAL HepG2 Assay for M19 Transcription Factor (Internal Marker) (AID 2282974; active = hit-call score of the fitted dose curve at least 0.9, where 1 is the maximum); settings: HepG2 Attagene TRANS-FACTORIAL M19 internal marker reporter
Summary of the method: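 Gain-of-signal in reporter mRNA, relative to DMSO, was scored from capillary electrophoresis fluorescence. HepG2 cells carried transiently transfected multiple reporter transcription units and were incubated with test chemicals for 24 h.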

[18] = target: Steroid hormone receptor ERR1 (Homo sapiens) (UniProt P11474); assay: ATG_ERRa_TRANS: Attagene TRANS-FACTORIAL HepG2 Assay for human Estrogen-Related Receptor alpha (ERRa) (AID 2282971; active = hit-call score of the fitted dose curve at least 0.9, where 1 is the maximum); settings: HepG2 Attagene TRANS reporter, ERRa transactivation
Summary of the method: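 HepG2 cells transiently transfected with GAL4-UAS reporter units and chimeric NR-Gal4 constructs; after 24 hour compound incubation, reporter mRNA quantified by RT-PCR, fluorescent labelling and capillary electrophoresis, gain of signal versus DMSO.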

[19] = target: Estrogen-related receptor gamma (Homo sapiens) (UniProt P62508); assay: ATG_ERRg_TRANS: Attagene TRANS-FACTORIAL HepG2 Assay for human Estrogen-Related Receptor gamma (ERRg) (AID 2282977; active = hit-call score of the fitted dose curve at least 0.9, where 1 is the maximum;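 note: hits increase reporter signal over DMSO so potencies reflect activators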); settings: HepG2 Attagene TRANS reporter, ERRg transactivation
Summary of the method: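 Transient HepG2 transfectants, 24 h compound exposure, GAL4-UAS reporter mRNA by RT-PCR/6-FAM labelling/capillary electrophoresis; positive direction vs DMSO.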

Measured: AC50

Chain of Paired box protein Pax-6 (Homo sapiens) (P26367 whole entry, looked up): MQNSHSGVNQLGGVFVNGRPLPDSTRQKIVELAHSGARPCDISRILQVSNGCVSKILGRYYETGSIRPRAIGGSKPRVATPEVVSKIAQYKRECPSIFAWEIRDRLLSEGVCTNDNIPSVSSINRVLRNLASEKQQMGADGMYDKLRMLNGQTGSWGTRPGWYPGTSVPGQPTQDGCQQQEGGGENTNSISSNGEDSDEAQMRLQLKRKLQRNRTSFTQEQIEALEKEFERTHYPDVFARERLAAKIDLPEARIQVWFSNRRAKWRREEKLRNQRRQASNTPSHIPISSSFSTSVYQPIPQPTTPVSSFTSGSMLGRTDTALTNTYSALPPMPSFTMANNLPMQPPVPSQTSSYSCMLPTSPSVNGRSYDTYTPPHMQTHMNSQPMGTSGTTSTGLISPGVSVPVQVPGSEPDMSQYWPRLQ
Chain of Estrogen receptor (Homo sapiens) (P03372 whole entry, looked up, the tested form may be a part): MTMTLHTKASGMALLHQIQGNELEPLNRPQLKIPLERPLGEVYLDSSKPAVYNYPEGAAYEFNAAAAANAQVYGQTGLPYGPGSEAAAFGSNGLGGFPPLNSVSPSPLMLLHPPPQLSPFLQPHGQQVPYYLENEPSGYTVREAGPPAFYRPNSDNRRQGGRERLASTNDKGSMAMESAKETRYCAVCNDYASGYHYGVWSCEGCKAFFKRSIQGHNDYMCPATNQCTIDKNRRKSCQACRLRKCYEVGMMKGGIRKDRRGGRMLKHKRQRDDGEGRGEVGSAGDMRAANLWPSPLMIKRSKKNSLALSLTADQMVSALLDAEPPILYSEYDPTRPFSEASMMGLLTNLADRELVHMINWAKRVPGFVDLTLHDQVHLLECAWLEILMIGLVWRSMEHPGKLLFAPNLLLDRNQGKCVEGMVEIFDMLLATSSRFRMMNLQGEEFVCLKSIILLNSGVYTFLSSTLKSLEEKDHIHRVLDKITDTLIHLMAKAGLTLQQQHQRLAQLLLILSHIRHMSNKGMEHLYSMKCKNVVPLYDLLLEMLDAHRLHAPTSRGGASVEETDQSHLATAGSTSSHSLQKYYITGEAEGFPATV
Chain of Signal transducer and activator of transcription 3 (Homo sapiens) (P40763 whole entry, looked up): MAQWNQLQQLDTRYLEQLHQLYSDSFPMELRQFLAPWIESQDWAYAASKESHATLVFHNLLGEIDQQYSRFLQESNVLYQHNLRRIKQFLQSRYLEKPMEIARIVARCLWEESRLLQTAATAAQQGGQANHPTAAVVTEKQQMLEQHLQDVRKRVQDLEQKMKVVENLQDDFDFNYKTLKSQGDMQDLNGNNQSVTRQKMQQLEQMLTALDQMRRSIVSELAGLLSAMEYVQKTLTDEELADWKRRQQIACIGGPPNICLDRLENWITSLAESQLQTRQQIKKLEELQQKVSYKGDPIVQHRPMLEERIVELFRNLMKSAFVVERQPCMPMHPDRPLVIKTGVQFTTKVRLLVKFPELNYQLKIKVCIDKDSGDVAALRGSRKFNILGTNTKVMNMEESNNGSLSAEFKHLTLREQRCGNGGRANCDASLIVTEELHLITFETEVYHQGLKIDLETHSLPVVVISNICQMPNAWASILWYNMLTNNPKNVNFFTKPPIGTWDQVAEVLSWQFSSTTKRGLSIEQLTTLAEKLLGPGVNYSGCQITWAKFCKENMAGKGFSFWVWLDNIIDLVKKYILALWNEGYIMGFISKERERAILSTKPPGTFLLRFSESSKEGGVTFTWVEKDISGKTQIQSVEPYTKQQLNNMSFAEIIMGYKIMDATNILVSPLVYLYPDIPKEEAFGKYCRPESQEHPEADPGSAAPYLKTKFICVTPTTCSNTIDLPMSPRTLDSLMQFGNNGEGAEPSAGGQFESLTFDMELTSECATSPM
Chain of Transcription factor Sp1 (Homo sapiens) (P08047 whole entry, looked up): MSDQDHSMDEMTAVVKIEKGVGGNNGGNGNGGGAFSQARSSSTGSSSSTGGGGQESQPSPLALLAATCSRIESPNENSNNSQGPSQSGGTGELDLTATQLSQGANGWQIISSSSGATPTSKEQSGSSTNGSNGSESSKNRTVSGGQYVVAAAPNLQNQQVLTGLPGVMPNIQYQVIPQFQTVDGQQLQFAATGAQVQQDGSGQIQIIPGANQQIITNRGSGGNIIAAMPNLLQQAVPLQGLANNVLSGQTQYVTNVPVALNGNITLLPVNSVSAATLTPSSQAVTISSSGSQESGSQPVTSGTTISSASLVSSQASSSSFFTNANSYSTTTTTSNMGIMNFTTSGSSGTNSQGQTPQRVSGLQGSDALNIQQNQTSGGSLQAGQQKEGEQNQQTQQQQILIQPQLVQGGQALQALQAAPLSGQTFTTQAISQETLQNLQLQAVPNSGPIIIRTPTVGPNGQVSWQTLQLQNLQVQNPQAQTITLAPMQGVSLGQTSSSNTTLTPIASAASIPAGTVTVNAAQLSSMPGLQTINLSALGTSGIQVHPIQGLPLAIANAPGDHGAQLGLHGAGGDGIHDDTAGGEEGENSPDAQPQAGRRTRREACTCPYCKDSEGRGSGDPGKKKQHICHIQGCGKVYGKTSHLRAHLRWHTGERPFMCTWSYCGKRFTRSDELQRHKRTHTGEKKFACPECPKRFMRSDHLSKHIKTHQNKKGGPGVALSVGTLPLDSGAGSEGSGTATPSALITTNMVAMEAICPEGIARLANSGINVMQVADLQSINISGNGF
Chain of Nuclear receptor subfamily 1 group I member 3 (Homo sapiens) (Q14994 whole entry, looked up, the tested form may be a part): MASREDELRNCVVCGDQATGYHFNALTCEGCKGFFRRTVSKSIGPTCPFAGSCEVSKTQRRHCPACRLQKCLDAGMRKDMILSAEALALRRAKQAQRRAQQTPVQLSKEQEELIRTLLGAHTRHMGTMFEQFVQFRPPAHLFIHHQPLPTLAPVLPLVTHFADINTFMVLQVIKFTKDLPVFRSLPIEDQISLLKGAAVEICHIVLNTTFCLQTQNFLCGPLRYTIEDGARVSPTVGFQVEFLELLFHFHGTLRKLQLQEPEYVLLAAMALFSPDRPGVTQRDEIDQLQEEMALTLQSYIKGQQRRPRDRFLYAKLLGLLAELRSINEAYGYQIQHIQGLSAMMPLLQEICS
Chain of X-box-binding protein 1 (Homo sapiens) (P17861 whole entry, looked up, the tested form may be a part): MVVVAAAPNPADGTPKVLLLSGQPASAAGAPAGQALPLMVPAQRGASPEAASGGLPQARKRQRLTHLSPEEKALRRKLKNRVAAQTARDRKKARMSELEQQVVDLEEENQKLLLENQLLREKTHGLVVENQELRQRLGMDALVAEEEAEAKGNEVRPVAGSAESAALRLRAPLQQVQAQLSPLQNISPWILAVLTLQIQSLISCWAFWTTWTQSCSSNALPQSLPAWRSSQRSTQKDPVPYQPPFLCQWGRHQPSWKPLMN
Chain of Steroid hormone receptor ERR1 (Homo sapiens) (P11474 whole entry, looked up, the tested form may be a part): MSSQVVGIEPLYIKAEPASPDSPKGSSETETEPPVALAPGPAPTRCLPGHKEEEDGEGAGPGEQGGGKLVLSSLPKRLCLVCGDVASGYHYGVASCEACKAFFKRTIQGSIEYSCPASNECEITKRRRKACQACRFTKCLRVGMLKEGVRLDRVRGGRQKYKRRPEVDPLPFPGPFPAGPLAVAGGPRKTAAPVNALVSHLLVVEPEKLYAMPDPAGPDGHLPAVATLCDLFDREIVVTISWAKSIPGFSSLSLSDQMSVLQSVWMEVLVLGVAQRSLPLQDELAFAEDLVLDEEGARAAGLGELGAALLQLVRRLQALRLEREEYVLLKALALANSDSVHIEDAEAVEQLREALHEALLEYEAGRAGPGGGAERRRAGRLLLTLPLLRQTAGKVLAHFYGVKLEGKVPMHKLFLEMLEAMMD
Chain of Estrogen-related receptor gamma (Homo sapiens) (P62508 whole entry, looked up, the tested form may be a part): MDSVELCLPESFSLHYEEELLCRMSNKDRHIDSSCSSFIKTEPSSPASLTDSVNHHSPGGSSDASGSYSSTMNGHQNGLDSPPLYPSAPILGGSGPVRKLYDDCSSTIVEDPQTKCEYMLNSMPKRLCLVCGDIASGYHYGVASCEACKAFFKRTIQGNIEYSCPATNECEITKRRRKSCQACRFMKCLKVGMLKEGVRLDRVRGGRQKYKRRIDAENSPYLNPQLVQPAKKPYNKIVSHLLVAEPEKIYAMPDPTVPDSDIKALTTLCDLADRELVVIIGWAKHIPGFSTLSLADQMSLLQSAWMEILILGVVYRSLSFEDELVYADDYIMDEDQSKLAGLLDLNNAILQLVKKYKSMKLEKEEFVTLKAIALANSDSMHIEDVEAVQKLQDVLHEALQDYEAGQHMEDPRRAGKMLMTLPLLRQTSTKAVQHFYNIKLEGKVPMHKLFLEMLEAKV

O=C1NC(=O)c2ccccc21
active: [2] 38.5 µM
not listed: [13] | [14] | [15] | [16] | [17] | [18] | [19]
inactive: all other assays above

CN(CCOc1ccc(CC2SC(=O)NC2=O)cc1)c1ccccn1 (stereo unspecified)
active: [2] 6.08 µM | [3] 9.64 µM | [13] 5.58 µM
not listed: [5] | [10] | [12] | [18] | [19]
inactive: all other assays above

CC(C)C[C@H]1C(=O)N2CCC[C@H]2[C@]2(O)O[C@](NC(=O)[C@@H]3C=C4c5cccc6[nH]c(Br)c(c56)C[C@H]4N(C)C3)(C(C)C)C(=O)N12
inactive: [13] | [6] | [18] | [11] | [17] | [12] | [19]
active: [1] 4.02 µM | [2] 0.302 µM | [3] 1.9 µM | [5] 2.91 µM | [7] 3.09 µM | [8] 4.37 µM | [9] 2.19 µM | [10] 1.3 µM

c1ccc2c(c1)c1cccc3ccc4cccc2c4c31
not listed: [4] | [5] | [12] | [18] | [19]
inactive: all other assays above

O=S(=O)(O)NC1CCCCC1
not listed: [3] | [12] | [15] | [16] | [18] | [19]
inactive: all other assays above

O=C1c2ccccc2C(=O)N1SC1CCCCC1
active: [2] 148 µM | [5] 59.1 µM | [6] 145 µM | [9] 60.1 µM | [14] 144 µM | [16] 46 µM
not listed: [11] | [13] | [18] | [19]
inactive: all other assays above

O=CCCc1ccccc1
active: [2] 23.6 µM
not listed: [3] | [12] | [15] | [16] | [19]
inactive: all other assays above

CC(C)(Oc1ccc(CCNC(=O)c2ccc(Cl)cc2)cc1)C(=O)O
inactive: [1] | [3] | [5] | [6] | [7] | [8] | [9] | [10] | [11] | [12]
active: [2] 25.6 µM

CCCCCC=CCC(=O)OC
active: [2] 100 µM
not listed: [4] | [10] | [15] | [16] | [18] | [19]
inactive: all other assays above

CC(c1cc2ccccc2s1)N(O)C(N)=O (stereo unspecified)
not listed: [3] | [10] | [11] | [12] | [15] | [18] | [19]
inactive: all other assays above

CC(C)=CCCC(C)CC=O (stereo unspecified)
not listed: [12] | [13] | [15] | [16] | [18] | [19]
inactive: all other assays above
